# Laboratory results published in PubChem BioAssay AID1159580 (chemical genetic matrix, 2015).
# Values joined by “and” are separate entries in the source; they are usually repeats but may differ in a detail not shown here. Equal values may be shown once. The campaign covered roughly 5,500 compounds. About 2,000 (36%) were called active. Not shown: some 18% with an inconclusive outcome. The list shows a part of the results. A number with no mark means an inactive call. Rule as the data show it: active = normalized growth mostly below about 0.91 (no sharp cut-off); inconclusive = no clear call, values can overlap the other calls; inactive = mostly above about 0.92.
# Assay: chemical genetic growth profiling, strain panel (AID 1159580);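 also: tested at 20 µM; growth read once vehicle control cultures reached saturation at 30 °C; 1 = growth at the plate median or of vehicle wells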
# Settings: growth OD
compound,measurement,setting,value
CN(C)CCCN1c2ccccc2CCc2ccc(Cl)cc21,normalized growth,"S. cerevisiae deletion strains, locus YJR066W, strain TOR1, stronger effect = lower value",0.923
same,normalized growth,"S. cerevisiae deletion strains, locus YKL009W, strain mrt4, stronger effect = lower value",0.971
same,normalized growth,"S. cerevisiae deletion strains, locus YKL068W, stronger effect = lower value",0.991
same,normalized growth,"S. cerevisiae deletion strains, locus YKL085W, strain MDH1 (second series), stronger effect = lower value",0.994
same,normalized growth,"S. cerevisiae deletion strains, locus YKL085W, strain MDH1, stronger effect = lower value",0.994
same,normalized growth,"S. cerevisiae deletion strains, locus YKL160W, strain elf1, stronger effect = lower value",0.993
same,normalized growth,"S. cerevisiae deletion strains, locus YKL190W, strain CNB1, stronger effect = lower value",0.953
same,normalized growth,"S. cerevisiae deletion strains, locus YKR001C, strain vps1, stronger effect = lower value",0.644 (active)
same,normalized growth,"S. cerevisiae deletion strains, locus YKR026C, strain gcn3, stronger effect = lower value",1.01
same,normalized growth,"S. cerevisiae deletion strains, locus YKR091W, strain srl3, stronger effect = lower value",1
same,normalized growth,"S. cerevisiae deletion strains, locus YLL001W, strain dnm1, stronger effect = lower value",1.01
same,normalized growth,"S. cerevisiae deletion strains, locus YLL026W, stronger effect = lower value",0.982
same,normalized growth,"S. cerevisiae deletion strains, locus YLL041C, strain sdh2, stronger effect = lower value",1
same,normalized growth,"S. cerevisiae deletion strains, locus YLR027C, strain aat2, stronger effect = lower value",0.996
same,normalized growth,"S. cerevisiae deletion strains, locus YLR039C, strain RIC1, stronger effect = lower value",1.35 [resistant] (active)
same,normalized growth,"S. cerevisiae deletion strains, locus YLR058C, strain SHM2, stronger effect = lower value",0.946
same,normalized growth,"S. cerevisiae deletion strains, locus YLR102C, strain apc9, stronger effect = lower value",0.995
same,normalized growth,"S. cerevisiae deletion strains, locus YLR113W, strain HOG1, stronger effect = lower value",0.983
same,normalized growth,"S. cerevisiae deletion strains, locus YLR221C, strain rsa3, stronger effect = lower value",0.999
same,normalized growth,"S. cerevisiae deletion strains, locus YLR258W, strain gsy2, stronger effect = lower value",0.961
same,normalized growth,"S. cerevisiae deletion strains, locus YLR262C, strain YPT6 (second series), stronger effect = lower value",1.14
same,normalized growth,"S. cerevisiae deletion strains, locus YLR262C, strain YPT6, stronger effect = lower value",1.33
same,normalized growth,"S. cerevisiae deletion strains, locus YLR268W, strain sec22, stronger effect = lower value",0.961
same,normalized growth,"S. cerevisiae deletion strains, locus YLR320W, strain mms22, stronger effect = lower value",1
same,normalized growth,"S. cerevisiae deletion strains, locus YLR330W, strain CHS5, stronger effect = lower value",0.996
same,normalized growth,"S. cerevisiae deletion strains, locus YLR342W, strain FKS1 (second series), stronger effect = lower value",0.615 (active)
same,normalized growth,"S. cerevisiae deletion strains, locus YLR342W, strain FKS1, stronger effect = lower value",0.998
same,normalized growth,"S. cerevisiae deletion strains, locus YLR357W, strain rsc2, stronger effect = lower value",0.974
same,normalized growth,"S. cerevisiae deletion strains, locus YLR370C, strain arc18, stronger effect = lower value",0.993
same,normalized growth,"S. cerevisiae deletion strains, locus YLR371W, strain rom2, stronger effect = lower value",0.984
same,normalized growth,"S. cerevisiae deletion strains, locus YLR384C, strain iki3, stronger effect = lower value",1
same,normalized growth,"S. cerevisiae deletion strains, locus YLR418C, strain cdc73, stronger effect = lower value",0.64 (active)
same,normalized growth,"S. cerevisiae deletion strains, locus YML016C, strain PPZ1, stronger effect = lower value",0.978
same,normalized growth,"S. cerevisiae deletion strains, locus YML032C, strain rad52, stronger effect = lower value",0.967
same,normalized growth,"S. cerevisiae deletion strains, locus YML120C, strain ndi1, stronger effect = lower value",0.986
same,normalized growth,"S. cerevisiae deletion strains, locus YML124C, strain tub3, stronger effect = lower value",0.989
same,normalized growth,"S. cerevisiae deletion strains, locus YMR058W, strain fet3, stronger effect = lower value",0.966
same,normalized growth,"S. cerevisiae deletion strains, locus YMR078C, strain ctf18, stronger effect = lower value",0.989
same,normalized growth,"S. cerevisiae deletion strains, locus YMR125W, strain sto1, stronger effect = lower value",0.962
same,normalized growth,"S. cerevisiae deletion strains, locus YMR129W, stronger effect = lower value",1
same,normalized growth,"S. cerevisiae deletion strains, locus YMR205C, strain PFK2, stronger effect = lower value",0.979
same,normalized growth,"S. cerevisiae deletion strains, locus YMR223W, strain ubp8, stronger effect = lower value",0.934
same,normalized growth,"S. cerevisiae deletion strains, locus YMR231W, strain pep5, stronger effect = lower value",0.999
same,normalized growth,"S. cerevisiae deletion strains, locus YMR263W, strain SAP30, stronger effect = lower value",0.892 and 1.04
same,normalized growth,"S. cerevisiae deletion strains, locus YMR307W, strain GAS1, stronger effect = lower value",0.726
same,normalized growth,"S. cerevisiae deletion strains, locus YNL067W, strain RPL9B, stronger effect = lower value",0.924
same,normalized growth,"S. cerevisiae deletion strains, locus YNL071W, strain lat1, stronger effect = lower value",1.01
same,normalized growth,"S. cerevisiae deletion strains, locus YNL175C, strain NOP13, stronger effect = lower value",1.07
same,normalized growth,"S. cerevisiae deletion strains, locus YNL183C, strain NPR1, stronger effect = lower value",0.934
same,normalized growth,"S. cerevisiae deletion strains, locus YNL209W, strain ssb2, stronger effect = lower value",0.926 (active)
same,normalized growth,"S. cerevisiae deletion strains, locus YNL224C, strain SQS1, stronger effect = lower value",1.04
same,normalized growth,"S. cerevisiae deletion strains, locus YNL233W, strain BNI4, stronger effect = lower value",0.877
same,normalized growth,"S. cerevisiae deletion strains, locus YNL248C, strain rpa49, stronger effect = lower value",0.983
same,normalized growth,"S. cerevisiae deletion strains, locus YNL250W, strain rad50, stronger effect = lower value",0.996
same,normalized growth,"S. cerevisiae deletion strains, locus YNL271C, strain bni1, stronger effect = lower value",0.993
same,normalized growth,"S. cerevisiae deletion strains, locus YNL298W, strain CLA4, stronger effect = lower value",0.999
same,normalized growth,"S. cerevisiae deletion strains, locus YNL307C, strain MCK1, stronger effect = lower value",0.961
same,normalized growth,"S. cerevisiae deletion strains, locus YNL322C, strain KRE1 (second series), stronger effect = lower value",1.01
same,normalized growth,"S. cerevisiae deletion strains, locus YNL322C, strain KRE1, stronger effect = lower value",0.988 and 0.981
same,normalized growth,"S. cerevisiae deletion strains, locus YNR049C, strain mso1, stronger effect = lower value",1.01
same,normalized growth,"S. cerevisiae deletion strains, locus YNR052C, strain pop2, stronger effect = lower value",0.935
same,normalized growth,"S. cerevisiae deletion strains, locus YOL006C, strain TOP1, stronger effect = lower value",0.311 (active)
same,normalized growth,"S. cerevisiae deletion strains, locus YOL012C, strain htz1",1.42
same,normalized growth,"S. cerevisiae deletion strains, locus YOL147C, strain pex11, stronger effect = lower value",0.989
same,normalized growth,"S. cerevisiae deletion strains, locus YOR001W, strain rrp6, stronger effect = lower value",0.982
same,normalized growth,"S. cerevisiae deletion strains, locus YOR061W, strain CKA2, stronger effect = lower value",0.847 (active)
same,normalized growth,"S. cerevisiae deletion strains, locus YOR069W, strain VPS5, stronger effect = lower value",0.984
same,normalized growth,"S. cerevisiae deletion strains, locus YOR070C, strain gyp1, stronger effect = lower value",0.99
same,normalized growth,"S. cerevisiae deletion strains, locus YOR080W, strain dia2, stronger effect = lower value",1
same,normalized growth,"S. cerevisiae deletion strains, locus YOR083W, strain WHI5 (second series), stronger effect = lower value",1.1
same,normalized growth,"S. cerevisiae deletion strains, locus YOR083W, strain WHI5, stronger effect = lower value",0.985
same,normalized growth,"S. cerevisiae deletion strains, locus YOR106W, strain vam3, stronger effect = lower value",0.846 (active)
same,normalized growth,"S. cerevisiae deletion strains, locus YOR136W, strain idh2, stronger effect = lower value",1.01
same,normalized growth,"S. cerevisiae deletion strains, locus YOR144C, strain elg1, stronger effect = lower value",0.991
same,normalized growth,"S. cerevisiae deletion strains, locus YOR184W, strain ser1, stronger effect = lower value",0.96
same,normalized growth,"S. cerevisiae deletion strains, locus YOR231W, strain MKK1, stronger effect = lower value",0.999
same,normalized growth,"S. cerevisiae deletion strains, locus YOR265W, strain rbl2, stronger effect = lower value",1
same,normalized growth,"S. cerevisiae deletion strains, locus YOR270C, strain vph1, stronger effect = lower value",0.567 (active)
same,normalized growth,"S. cerevisiae deletion strains, locus YOR290C, strain snf2, stronger effect = lower value",0.903
same,normalized growth,"S. cerevisiae deletion strains, locus YOR316C, strain cot1, stronger effect = lower value",0.977
same,normalized growth,"S. cerevisiae deletion strains, locus YPL051W, strain arl3, stronger effect = lower value",0.989
same,normalized growth,"S. cerevisiae deletion strains, locus YPL078C, strain atp4, stronger effect = lower value",0.987
same,normalized growth,"S. cerevisiae deletion strains, locus YPL106C, strain sse1, stronger effect = lower value",1.02
same,normalized growth,"S. cerevisiae deletion strains, locus YPL240C, strain hsp82, stronger effect = lower value",0.99
same,normalized growth,"S. cerevisiae deletion strains, locus YPL241C, strain CIN2, stronger effect = lower value",0.986 and 0.999
same,normalized growth,"S. cerevisiae deletion strains, locus YPL256C, strain CLN2, stronger effect = lower value",1.02
same,normalized growth,"S. cerevisiae deletion strains, locus YPR119W, strain clb2, stronger effect = lower value",0.993
same,normalized growth,"S. cerevisiae deletion strains, locus YPR141C, strain kar3, stronger effect = lower value",0.99
same,normalized growth,"S. cerevisiae deletion strains, locus YPR163C, strain tif3, stronger effect = lower value",0.728 (active)
same,normalized growth,"S. cerevisiae deletion strains, locus YPR167C, strain met16, stronger effect = lower value",0.986
same,normalized growth,"S. cerevisiae deletion strains, strain wtn01, stronger effect = lower value",0.928
same,normalized growth,"S. cerevisiae strains, strain wild type, stronger effect = lower value",0.902
